In PubChem BioAssay:
Active and inactive are the calls of the source. Rule as the data show it: active = fold change permeability below about 0.7 or above about 1.3; inactive = in between.

Experiment: modulators of brain endothelial barrier permeability, primary screen, cell-based, FITC-avidin fluorescence, HTS (AID 1963498); also: test concentration not given here
Settings: actives lie on both sides
For `N=C(N)SCCc1cnc[nH]1`, the fold change permeability was 0.7 (active).
In the case of `Cc1nc2ccccn2c(=O)c1CCN1CCC(C(=O)c2ccc(F)cc2)CC1`, the fold change permeability is reported as 1.1 (inactive).
For `OCCN1CCN(CCCN2c3ccccc3C=Cc3ccccc32)CC1`, the fold change permeability was 1.2 (inactive).
In the case of `CCCCCCCC/C=C\CCCCCCCC(=O)O`, the fold change permeability is reported as 0.9 (inactive).
With `N#Cc1ccc(-c2csc(NN=C3CCCC3)n2)cc1` the fold change permeability was 1.7 (active).
In the case of `CC(C)=CCC/C(C)=C/COc1ccc2ccc(=O)oc2c1`, the fold change permeability is reported as 2 (active).
For `C[N+](C)(C)CCO`, the fold change permeability was 1 (inactive).
With `O=C1CCC(N2C(=O)c3ccccc3C2=O)C(=O)N1` (centres undefined) the fold change permeability was 1.6 (active).
In the case of `CNS(=O)(=O)CCc1ccc2[nH]cc(C3CCN(C)CC3)c2c1`, the fold change permeability is reported as 1 (inactive).
With `Cc1cc(Cn2cnc3c2C[C@@H](C(=O)O)N(C(=O)C(c2ccccc2)c2ccccc2)C3)ccc1N` the fold change permeability was 1 (inactive).
In the case of `Fc1ccc(-c2ccc(Nc3nc(Cl)nc(Cl)n3)cc2)cc1`, the fold change permeability is reported as 0.9 (inactive).
For `Cc1nc2n(c(=O)c1CCN1CCC(c3noc4cc(F)ccc34)CC1)CCCC2O` (centres undefined), the fold change permeability was 1 (inactive).
With `C[C@H](CS)C(=O)N1CCC[C@H]1C(=O)O` the fold change permeability was 1 (inactive).
For `CC(C)(N)C(=O)N[C@H](COCc1ccccc1)C(=O)N1CCC2(CC1)CN(S(C)(=O)=O)c1ccccc12`, the fold change permeability was 1.8 (active).
In the case of `CCN1/C(=C/C(C)=O)Sc2ccc(O)cc21`, the fold change permeability is reported as 1.1 (inactive).
With `CN1C(=O)CC[C@H]1c1cccnc1` the fold change permeability was 0.9 (inactive).
For `CCN1CCC[C@H]1CNC(=O)c1cc(S(N)(=O)=O)ccc1OC`, the fold change permeability was 0.7 (active).
In the case of `N[C@H](C(=O)O)[C@H](O)C(=O)O`, the fold change permeability is reported as 0.9 (inactive).
With `O=C1S/C(=C\c2ccc(OCc3ccc(B(O)O)cc3)cc2)C(=O)N1Cc1ccc(F)cc1` the fold change permeability was 1.2 (inactive).
With `CCSC(=N)N` the fold change permeability was 1.1 (inactive).
With `Nc1ncn([C@@H]2O[C@H](CO)[C@@H](O)[C@H]2O)c(=O)n1` the fold change permeability was 1.1 (inactive).
With `CC(C)c1ccc2oc3nc(N)c(C(=O)O)cc3c(=O)c2c1` the fold change permeability was 1 (inactive).
In the case of `COc1ccc(OCC2c3cc(OC)c(OC)cc3CCN2C(=O)c2cccc(Cl)c2)cc1` (centres undefined), the fold change permeability is reported as 1.6 (active).
For `Cc1cc(C(=O)Cn2cc(C#N)ccc2=O)c(C)n1Cc1ccccc1`, the fold change permeability was 1.7 (active).
In the case of `Cc1ccc(CNCC2(F)CCN(C(=O)c3ccc(F)c(Cl)c3)CC2)nc1`, the fold change permeability is reported as 1.3 (active).
For `CN(C)CCCN1c2ccccc2Sc2ccc(C(F)(F)F)cc21`, the fold change permeability was 1.2 (inactive).
In the case of `COc1ccc(-c2cc(=O)c3c(O)c(OC)c(OC)cc3o2)cc1O`, the fold change permeability is reported as 1.6 (active).
With `COc1cc(CC(=O)O)ccc1O` the fold change permeability was 1.1 (inactive).
With `O=C(/C=C/c1ccc(O)cc1)c1ccc(O)cc1O` the fold change permeability was 1.2 (inactive).
For `COC(=O)C1=CO[C@@H](O)[C@@H]2C(CO)=CC[C@H]12`, the fold change permeability was 1.1 (active).
For `N#CC(C#N)=C(N)/C(C#N)=C/c1cc(O)c(O)c(O)c1`, the fold change permeability was 1.7 (active).
With `CNc1cc(NS(=O)(=O)c2ccc(N)cc2)nc(NC)n1` the fold change permeability was 0.7 (active).
In the case of `Cc1ccc(/C(=C\CN2CCCC2)c2ccccn2)cc1`, the fold change permeability is reported as 0.8 (inactive).
In the case of `COc1ccc(S(=O)(=O)Nc2nc(-c3cccc([N+](=O)[O-])c3)cs2)cc1OC`, the fold change permeability is reported as 0.9 (inactive).
For `O=C(c1ccc2c(c1)OCCO2)N1CCCCC1`, the fold change permeability was 1.2 (inactive).
In the case of `CCN(Cc1ccncc1)C(=O)C(CO)c1ccccc1` (centres undefined), the fold change permeability is reported as 1.6 (active).
In the case of `CN(C)c1nc(N(C)C)nc(N(C)C)n1`, the fold change permeability is reported as 1.1 (inactive).
For `CC(C)(C)c1ccc(C(=O)Nc2ccc(Nc3ccccc3)cc2)cc1`, the fold change permeability was 1 (inactive).
In the case of `CCCCCCNC(=O)n1cc(F)c(=O)[nH]c1=O`, the fold change permeability is reported as 0.9 (inactive).
